This is an account of results in ChEMBL document CHEMBL3988442, “University of Dundee, Small-Polar-MMV Screening Library” (2021).

For some of these results: Potency and affinity values are given separately.

Design in all cases: scale not given: direction of the effect not stated beside the values
The target of experiment [1] is Protein translocase subunit SecA (Escherichia coli (strain K12)) (UniProt P10408). As to the kind of experiment: Assay to Identify E. coli SecA ATPase Inhibitors. It counts as functional. Conditions: 30 µM.
Chain of Protein translocase subunit SecA (Escherichia coli (strain K12)) (P10408 whole entry): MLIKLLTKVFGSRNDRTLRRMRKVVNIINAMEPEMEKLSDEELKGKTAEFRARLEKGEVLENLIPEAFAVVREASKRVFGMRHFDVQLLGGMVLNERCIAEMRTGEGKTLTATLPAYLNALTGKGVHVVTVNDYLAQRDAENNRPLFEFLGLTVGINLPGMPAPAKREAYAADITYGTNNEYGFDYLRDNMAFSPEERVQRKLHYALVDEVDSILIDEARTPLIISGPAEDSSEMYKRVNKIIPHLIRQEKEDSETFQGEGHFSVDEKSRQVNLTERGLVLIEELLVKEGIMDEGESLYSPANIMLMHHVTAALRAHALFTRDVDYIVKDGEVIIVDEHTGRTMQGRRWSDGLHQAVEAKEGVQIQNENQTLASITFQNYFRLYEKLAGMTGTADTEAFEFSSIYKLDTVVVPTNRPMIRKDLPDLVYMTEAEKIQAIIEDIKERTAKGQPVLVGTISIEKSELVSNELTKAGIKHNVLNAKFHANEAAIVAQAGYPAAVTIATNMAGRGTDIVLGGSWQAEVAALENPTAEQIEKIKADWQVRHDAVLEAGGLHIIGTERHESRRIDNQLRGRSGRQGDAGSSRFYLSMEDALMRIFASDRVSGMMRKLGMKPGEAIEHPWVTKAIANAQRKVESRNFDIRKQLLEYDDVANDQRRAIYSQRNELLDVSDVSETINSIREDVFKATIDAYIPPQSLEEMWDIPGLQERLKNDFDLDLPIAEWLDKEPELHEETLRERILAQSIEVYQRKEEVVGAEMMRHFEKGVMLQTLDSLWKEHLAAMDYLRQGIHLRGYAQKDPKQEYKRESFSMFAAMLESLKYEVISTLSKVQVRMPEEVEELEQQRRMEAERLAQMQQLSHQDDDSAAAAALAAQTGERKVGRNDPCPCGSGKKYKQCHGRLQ
The target in experiment [2] is T1, Ubiquitin-activating enzyme e1, putative (Leishmania donovani (strain BPK282A1)) (UniProt E9BSI1).
T1 sequence (whole entry): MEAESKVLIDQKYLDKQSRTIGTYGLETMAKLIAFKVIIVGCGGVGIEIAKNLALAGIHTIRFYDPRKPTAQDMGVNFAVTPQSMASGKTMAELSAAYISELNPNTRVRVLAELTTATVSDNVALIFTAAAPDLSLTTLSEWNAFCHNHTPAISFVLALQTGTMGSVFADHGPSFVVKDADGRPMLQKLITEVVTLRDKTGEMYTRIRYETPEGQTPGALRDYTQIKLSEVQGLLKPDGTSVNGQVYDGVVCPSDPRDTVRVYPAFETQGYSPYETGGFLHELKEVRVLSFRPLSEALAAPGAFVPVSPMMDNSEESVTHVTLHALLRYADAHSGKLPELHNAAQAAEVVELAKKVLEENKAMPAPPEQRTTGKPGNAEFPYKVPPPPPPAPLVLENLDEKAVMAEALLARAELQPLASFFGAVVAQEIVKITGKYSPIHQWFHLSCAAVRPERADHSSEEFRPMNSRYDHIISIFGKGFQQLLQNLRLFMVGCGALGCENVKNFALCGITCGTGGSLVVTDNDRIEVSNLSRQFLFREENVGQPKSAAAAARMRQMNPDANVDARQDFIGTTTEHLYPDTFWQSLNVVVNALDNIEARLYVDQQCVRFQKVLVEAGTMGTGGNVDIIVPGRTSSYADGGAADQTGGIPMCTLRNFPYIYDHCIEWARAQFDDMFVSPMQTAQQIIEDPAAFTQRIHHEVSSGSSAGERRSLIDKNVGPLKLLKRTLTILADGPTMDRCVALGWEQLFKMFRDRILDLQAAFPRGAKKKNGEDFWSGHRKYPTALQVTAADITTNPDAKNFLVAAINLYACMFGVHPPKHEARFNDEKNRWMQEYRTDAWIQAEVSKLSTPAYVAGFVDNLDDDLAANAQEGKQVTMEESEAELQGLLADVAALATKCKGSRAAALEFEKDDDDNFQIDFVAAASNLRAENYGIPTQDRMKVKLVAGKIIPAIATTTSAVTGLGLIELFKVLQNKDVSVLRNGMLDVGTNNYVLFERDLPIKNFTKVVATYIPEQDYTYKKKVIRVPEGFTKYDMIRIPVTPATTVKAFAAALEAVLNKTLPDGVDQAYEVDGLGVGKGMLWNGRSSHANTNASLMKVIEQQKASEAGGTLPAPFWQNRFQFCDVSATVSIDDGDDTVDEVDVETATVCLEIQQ
As to the kind of experiment: Leishmania donovani Ubiquitin Activating Enzyme (LdE1). It counts as functional. Conditions: 30 µM.

The target in experiment [3] is AMP-activated protein kinase, AMPK (Homo sapiens) (UniProt P54646+O43741+P54619+Q9UGJ0+Q9Y478+Q13131+Q9UGI9). As to the kind of experiment: AMP-dependent Kinase enzyme assay. An in vitro enzyme assay that detects ADP turnover that is directly proportional to AMPK activity. This uses naive AMPK that is activated during the assay with MK-8722. Conditions: 30 µM. It counts as functional.

The target in experiment [4] is Sialic acid-binding Ig-like lectin 9 (Homo sapiens) (UniProt Q9Y336). As to the kind of experiment: Hs-Siglec9 ALPHAscreen SOP 20170721. Conditions: 10 µM. On the technique in general: Bead proximity is the source of the signal in Alpha formats.
Chain of Sialic acid-binding Ig-like lectin 9 (Homo sapiens) (Q9Y336 whole entry): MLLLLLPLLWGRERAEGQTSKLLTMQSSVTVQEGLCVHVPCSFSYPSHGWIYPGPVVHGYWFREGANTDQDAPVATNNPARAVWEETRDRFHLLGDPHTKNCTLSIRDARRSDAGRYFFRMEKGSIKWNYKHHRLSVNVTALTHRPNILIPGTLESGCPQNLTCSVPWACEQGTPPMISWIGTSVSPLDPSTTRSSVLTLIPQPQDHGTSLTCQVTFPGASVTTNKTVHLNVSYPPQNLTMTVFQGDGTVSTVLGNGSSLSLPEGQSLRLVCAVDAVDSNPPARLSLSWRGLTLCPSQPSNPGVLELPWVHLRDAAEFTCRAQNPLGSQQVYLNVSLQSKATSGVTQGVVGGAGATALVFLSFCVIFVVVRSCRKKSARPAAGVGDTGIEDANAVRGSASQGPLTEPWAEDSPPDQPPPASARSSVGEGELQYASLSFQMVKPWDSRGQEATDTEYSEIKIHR
Another experiment relates to Trypanosoma cruzi. As to the kind of experiment: Trypanosoma cruzi phosphomannomutase and mannose-1-phosphate guanylyltransferase assay. The conditions noted are these: 10 µM. The class given is functional.
For experiment [5], the target named is T2, Arginase-2, mitochondrial (Homo sapiens) (UniProt P78540).
T2 sequence (whole entry): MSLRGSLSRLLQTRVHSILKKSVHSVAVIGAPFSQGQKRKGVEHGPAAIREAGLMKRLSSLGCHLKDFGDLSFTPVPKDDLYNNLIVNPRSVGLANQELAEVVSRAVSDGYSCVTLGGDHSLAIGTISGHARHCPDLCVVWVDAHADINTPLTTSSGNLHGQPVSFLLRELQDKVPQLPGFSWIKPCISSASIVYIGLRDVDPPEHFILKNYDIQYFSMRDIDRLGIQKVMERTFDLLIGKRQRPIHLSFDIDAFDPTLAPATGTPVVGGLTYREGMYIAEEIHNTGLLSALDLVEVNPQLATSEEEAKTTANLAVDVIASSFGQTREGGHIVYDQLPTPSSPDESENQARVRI
As to the kind of experiment: in vitro enzyme assay to detect the production of urea directly proportional to the activity of Arginase II. Note: in the data most compounds retested in dose-response had high values. It counts as functional. Conditions: 33.3 µM.

For experiment [6], the target named is T3, Proteasome subunit beta (Trypanosoma cruzi) (UniProt O96673).
T3 sequence (whole entry): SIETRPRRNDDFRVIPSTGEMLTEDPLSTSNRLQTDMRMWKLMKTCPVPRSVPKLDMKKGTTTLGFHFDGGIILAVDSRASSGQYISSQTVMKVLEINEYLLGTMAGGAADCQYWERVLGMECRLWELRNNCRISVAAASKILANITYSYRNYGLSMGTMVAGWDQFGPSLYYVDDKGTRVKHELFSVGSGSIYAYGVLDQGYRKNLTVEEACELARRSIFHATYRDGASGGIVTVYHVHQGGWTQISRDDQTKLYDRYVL
As to the kind of experiment: Trypanosoma cruzi proteasome chymotrypsin-like activity (TcProtChymo) assay. Note: in the data most compounds retested in dose-response had high values. The conditions noted are these: 9.37 µM. The class given is functional.

The species named for the next experiment is Homo sapiens. As to the kind of experiment: To identify inhibition of the IFN signalling (Jak-Stat) pathway via expression of an eGFP reporter gene under the control of an IFN-stimulated response element (ISRE) containing MxA promoter. The conditions noted are these: 30 µM. The class given is functional. For orientation: A reporter such as luciferase makes a cellular process visible.

For experiment [7], the target named is T4, Tyrosyl-tRNA synthetase, putative (Trypanosoma cruzi (strain CL Brener)) (UniProt Q4DSP6).
T4 sequence (whole entry): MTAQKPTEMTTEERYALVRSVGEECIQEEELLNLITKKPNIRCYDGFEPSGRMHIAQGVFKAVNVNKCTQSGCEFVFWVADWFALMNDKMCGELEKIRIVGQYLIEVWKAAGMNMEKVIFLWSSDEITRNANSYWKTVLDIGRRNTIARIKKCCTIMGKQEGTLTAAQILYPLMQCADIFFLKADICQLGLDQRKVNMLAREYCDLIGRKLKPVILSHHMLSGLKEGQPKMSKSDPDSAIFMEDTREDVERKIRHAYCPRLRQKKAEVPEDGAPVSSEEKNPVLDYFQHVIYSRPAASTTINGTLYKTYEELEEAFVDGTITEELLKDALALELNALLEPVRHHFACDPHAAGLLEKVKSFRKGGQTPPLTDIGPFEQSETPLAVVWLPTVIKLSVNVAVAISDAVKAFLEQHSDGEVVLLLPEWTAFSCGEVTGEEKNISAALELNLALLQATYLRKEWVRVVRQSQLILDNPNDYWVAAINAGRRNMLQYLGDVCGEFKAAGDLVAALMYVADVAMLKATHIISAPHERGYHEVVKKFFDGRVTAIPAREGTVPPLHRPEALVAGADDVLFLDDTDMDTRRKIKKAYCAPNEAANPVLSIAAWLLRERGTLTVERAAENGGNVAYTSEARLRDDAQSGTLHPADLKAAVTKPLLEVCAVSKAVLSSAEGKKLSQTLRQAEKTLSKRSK
As to the kind of experiment: Trypanosoma cruzi tyrosyl tRNA synthetase (TcYRS) _High Tyrosine SOP. Note: in the data most compounds retested in dose-response had high values. It counts as functional. Conditions: 30 µM.

Experiment [8] addresses T4, Tyrosyl-tRNA synthetase, putative (Trypanosoma cruzi (strain CL Brener)). As to the kind of experiment: Trypanosoma cruzi tyrosyl tRNA synthetase (TcYRS) SOP. It counts as functional. Conditions: 30 µM.
Experiment [9] addresses Chromo domain-containing protein 1 (Saccharomyces cerevisiae (strain ATCC 204508 / S288c) (Baker's yeast)) (UniProt P32657). As to the kind of experiment: ScCHD-1 Enzyme Inhibition Assay. Note: in the data most compounds retested in dose-response had high values. The conditions noted are these: 30 µM. It counts as functional.

Chain of Chromo domain-containing protein 1 (Saccharomyces cerevisiae (strain ATCC 204508 / S288c) (Baker's yeast)) (P32657 whole entry, the tested form may be a part): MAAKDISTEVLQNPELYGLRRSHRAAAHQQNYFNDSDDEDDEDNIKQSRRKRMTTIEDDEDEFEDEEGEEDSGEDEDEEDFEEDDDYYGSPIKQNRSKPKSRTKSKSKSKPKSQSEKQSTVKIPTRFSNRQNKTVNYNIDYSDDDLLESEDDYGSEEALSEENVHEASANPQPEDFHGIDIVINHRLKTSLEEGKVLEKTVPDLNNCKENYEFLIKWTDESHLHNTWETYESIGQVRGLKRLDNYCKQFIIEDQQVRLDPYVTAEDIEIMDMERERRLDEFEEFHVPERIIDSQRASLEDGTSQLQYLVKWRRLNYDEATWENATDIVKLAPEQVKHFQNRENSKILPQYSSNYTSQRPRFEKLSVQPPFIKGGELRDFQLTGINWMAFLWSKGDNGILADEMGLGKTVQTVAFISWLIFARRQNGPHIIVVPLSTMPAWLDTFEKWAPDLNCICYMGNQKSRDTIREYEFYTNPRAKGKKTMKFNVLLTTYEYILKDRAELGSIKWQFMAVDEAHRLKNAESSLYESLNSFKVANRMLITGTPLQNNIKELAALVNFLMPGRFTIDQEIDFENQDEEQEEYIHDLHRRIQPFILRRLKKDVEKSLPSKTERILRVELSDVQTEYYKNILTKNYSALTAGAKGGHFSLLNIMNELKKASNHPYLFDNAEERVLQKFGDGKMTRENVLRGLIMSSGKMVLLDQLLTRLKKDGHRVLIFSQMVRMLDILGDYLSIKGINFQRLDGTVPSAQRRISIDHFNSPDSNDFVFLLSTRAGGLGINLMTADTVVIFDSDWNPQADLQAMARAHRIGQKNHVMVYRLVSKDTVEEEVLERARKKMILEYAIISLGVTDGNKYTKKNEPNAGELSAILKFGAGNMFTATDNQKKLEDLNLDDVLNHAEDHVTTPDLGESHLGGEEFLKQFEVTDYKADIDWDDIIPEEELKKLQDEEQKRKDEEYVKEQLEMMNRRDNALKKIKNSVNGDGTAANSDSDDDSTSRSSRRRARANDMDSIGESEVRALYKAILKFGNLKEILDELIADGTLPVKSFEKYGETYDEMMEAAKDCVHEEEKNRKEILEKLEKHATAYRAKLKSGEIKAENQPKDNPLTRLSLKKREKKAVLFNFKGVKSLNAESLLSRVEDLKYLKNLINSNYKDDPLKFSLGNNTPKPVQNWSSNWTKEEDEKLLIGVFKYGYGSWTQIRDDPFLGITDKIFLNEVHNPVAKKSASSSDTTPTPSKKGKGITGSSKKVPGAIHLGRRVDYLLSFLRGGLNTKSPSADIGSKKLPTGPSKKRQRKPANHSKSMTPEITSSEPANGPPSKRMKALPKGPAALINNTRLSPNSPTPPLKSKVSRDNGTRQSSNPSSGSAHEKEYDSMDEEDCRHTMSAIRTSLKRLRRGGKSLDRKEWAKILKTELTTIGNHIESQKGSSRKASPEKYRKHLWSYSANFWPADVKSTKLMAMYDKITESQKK

With `O=C1NCCN1C1CCCN(Cc2nnc(-c3ccc(F)cc3)o2)C1` (stereo unspecified), the Percent Effect in experiment [1] is -1.01%; in experiment [2], 2.7%; in [3], -4.34%; in experiment [4], 16.6%; in the experiment on Trypanosoma cruzi it was 6.04%; in experiment [5], 2.03%. Moreover, the Percent Effect is 9.7% in [6]; -7.13% in the experiment listed under Homo sapiens; 3.96% in experiment [7]; 15.8% in experiment [8]; -2.67% in [9].

For the compound `CCc1cnc(CN(C)C2CCN(CCS(C)(=O)=O)C2)o1` (stereo unspecified), the Percent Effect in [1] was -1.6%; in [2], -1.39%; in experiment [3] it was -3.86%; in [4] it was -4.8%; with Trypanosoma cruzi, -5.54%; in [5], 2.21%. For the same compound, the Percent Effect is 3.51% in [6]; -7.25% in the experiment listed under Homo sapiens; 0% in experiment [7]; 2.56% in experiment [8]; 0.436% in experiment [9].

For the compound `Cn1cc(CN2CC[C@@H]3O[C@H](C(=O)N4CCOCC4)C[C@@H]32)cn1`, the Percent Effect was 1.91% in [1]; -2.7% in [2]; 0.801% in experiment [3]; -2.48% in experiment [4]; -3.91% in the experiment on Trypanosoma cruzi; 2.5% in experiment [5]. The Percent Effect is -0.0845% in [6]; -20.5% in the experiment filed under Homo sapiens; -46.5% in [7]; -3.66% in experiment [8]; 4.62% in experiment [9].

Turning to `CC(C)C(C(=O)N1CCC(Nc2cccnn2)CC1)n1cncn1` (stereo unspecified), the Percent Effect was -0.999% in experiment [1]; -2.7% in [2]; -4.26% in [3]; 1.29% in experiment [4]; -6.51% with Trypanosoma cruzi; 1.2% in [5]. For the same compound, the Percent Effect in experiment [6] is 5.59%; in the experiment listed under Homo sapiens it was 9.97%; in [7], 0.493%; in [8], -1.24%; in [9], -1.75%.

On to `CCc1noc(C2CCCCN2C(=O)c2ccn(C3CCCC3)n2)n1` (stereo unspecified), for which the Percent Effect is -3.89% in experiment [1]; 20% in [2]; -10.1% in [3]; -4.33% in experiment [4]; 5.89% in the experiment with Trypanosoma cruzi; -15.3% in experiment [5]. The Percent Effect in experiment [6] is 13.7%; in the experiment filed under Homo sapiens it was 24.3%; in experiment [7], 9.52%; in [8], 12.8%; in experiment [9], -15.7%.

On to `Fc1ccc(CN2CCC(c3n[nH]c4nccnc34)CC2)cc1F`, for which the Percent Effect was -3.35% in experiment [1]; 9.46% in [2]; 4.38% in [3]; -4.91% in experiment [4]; 0.593% with Trypanosoma cruzi; -1.16% in [5]. Also, the Percent Effect in experiment [6] was 19.8%; in the experiment listed under Homo sapiens, 7.61%; in [7], 1.07%; in experiment [8], 6.49%; in [9] it was -18.1%.

For `CC(=O)N1CCC(Oc2ccc(C#N)cn2)CC1`, the Percent Effect in [1] was -4.01%; in experiment [2], 8.22%; in [3] it was 1.71%; in [4], 12.9%; with Trypanosoma cruzi, 2.94%; in experiment [5], 7.27%. The Percent Effect in [6] is 4.44%; in the experiment filed under Homo sapiens it was 11.1%; in [7], 4.3%; in [8], 12.5%; in experiment [9], -5.65%.

For `COc1ccc(S(=O)(=O)NCc2cccnc2N(C)C)cc1F`, the Percent Effect in [1] is -1.87%; in experiment [2] it was 20.2%; in experiment [3], -8.9%; in [4], -2.51%; in the experiment on Trypanosoma cruzi it was 2.74%; in experiment [5], 6.08%. The Percent Effect in experiment [6] was 4.18%; in the experiment filed under Homo sapiens, 21.9%; in [7], 8.37%; in experiment [8], 24.1%; in [9] it was -5.49%.

For `CC(=O)Nc1cccc(OCCNC(=O)N(C)Cc2ccco2)c1`, the Percent Effect was -4.59% in experiment [1]; 2.63% in [2]; 7.27% in [3]; -2.99% in [4]; 1.46% in the experiment on Trypanosoma cruzi; -4.73% in experiment [5]. The Percent Effect in experiment [6] was 6.62%; in the experiment listed under Homo sapiens, -1.59%; in experiment [7] it was 4.25%; in experiment [8], 0%; in experiment [9], -3.97%.

In the case of `c1ccc(Oc2cc(CNCC3CNc4ccnn4C3)ccn2)cc1` (stereo unspecified), the Percent Effect in [1] was -2.02%; in experiment [2], 11.4%; in experiment [3] it was -0.557%; in [4] it was -0.022%; in the experiment on Trypanosoma cruzi, 5.85%; in experiment [5], 2.37%. In addition, the Percent Effect in experiment [6] was 11.7%; in the experiment filed under Homo sapiens, 11.8%; in experiment [7], 19.8%; in experiment [8] it was 20.2%; in [9], -13.3%.

Take `Cn1cnnc1C1CCCN(C(=O)NCCNc2ccccn2)C1` (stereo unspecified): the Percent Effect in experiment [1] is -5.92%; in experiment [2] it was 18.2%; in experiment [3] it was 3.59%; in experiment [4], 4.46%; with Trypanosoma cruzi it was 0.881%; in experiment [5], 6.53%. The Percent Effect in experiment [6] is 9.78%; in the experiment listed under Homo sapiens, 4.54%; in [7], 7.62%; in experiment [8], 18.8%; in experiment [9] it was -9.77%.
